Reference: PubChem BioAssay AID493244 (The Scripps Research Institute Molecular Screening Center, 2011)
Where “and” joins values, the source holds several entries; their conditions need not be identical. Identical values can stand only once. Among all 340,000 compounds or so, about 390 (0.11%) were called active.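 The calls were made as follows: active = inhibition above the mean inhibition of all tested compounds plus 3 SD (cut at about 17% in these data); inactive = the rest.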 The entries come from a sample that favours actives as a whole.

The compounds below were run against Troponin I, cardiac muscle (Homo sapiens) + Troponin T, cardiac muscle (Homo sapiens) + Troponin C, slow skeletal and cardiac muscles (Homo sapiens) (UniProt P19429+P45379+P63316) (assay: calcium desensitizers of cardiac thin filaments – biochemical, IANBD-TnC fluorescence, EC70 calcium, primary screen (AID 493244;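 also: assay run at fixed EC70 calcium of 1.6 mM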)). Details: IANBD-labeled cardiac RTF, Ca2+ fluorescence; at 7.15 µM; active compounds read high.

SMILES | inhibition
COc1ccc(NC(=O)CC2COc3ccccc3O2)c(OC)c1 (stereo not given) | 17.3% (active)
O=C(O)c1cccc(S(=O)(=O)Nc2ccc(O)cc2Sc2nc3ccccc3s2)c1 | 20.3% (active)
CC1CCCC(NC(=O)COC(=O)[C@@H]2CC(O)CN2S(=O)(=O)c2ccc3c(c2)OCCO3)C1C (stereo not given in full) | 20.7% (active)
O=C(COC(=O)c1ccccc1Cl)NC1CCCCCCC1 | 3.26% (inactive)
COC(=O)Cc1c(O)ccn(Cc2cccc(C(F)(F)F)c2)c1=O | 1.28% (inactive)
COc1cccc(NC(=S)C(C#N)=C2N(C)c3ccccc3N2C)c1 | -5.1% (inactive)
CC(C)C[C@H]1CN=C(Nc2ccccc2)N1CC1CCCCC1 | -2.92% (inactive)
Cc1ccc(NC2=C(Cl)C(=O)OC2OC(=O)c2ccccc2C)cc1 (stereo not given) | 5.74% (inactive)
Cc1oc2cc(Br)c(O)c(Br)c2c1C(=O)c1ccccc1 | -3.49% (inactive)
COc1ccc(-n2c(C)cc(C(=O)CN3C(=O)NC4(CCc5ccccc54)C3=O)c2C)cc1 (stereo not given) | -0.58% (inactive)
C=CCn1c(N)cc(=O)nc1SCC(=O)Nc1cccc2ccccc12 | -2.98% (inactive)
COc1ccc(C(C#N)(CC(=O)O)c2cnccn2)cc1OC (stereo not given) | 2.97% (inactive)
Cc1ccc(NC(=O)CN(C)C(=O)c2ccc(Br)o2)cc1 | -14.7% (inactive)
Cc1cc(C)cc(OCC(=O)NNC(=O)CCN2C(=O)c3ccccc3C2=O)c1 | -1.71% (inactive)
O=C1N=C2SCCN2/C1=C\c1c(Cl)cccc1Cl | -0.73% (inactive)
O=C(N/N=C/c1ccccc1O)/C(=C/c1ccccc1)CCO | -2.95% (inactive)
COc1cccc2cc(C(=O)NCc3ccc(C)cc3)c(=N)oc12 | 0.64% (inactive)
CN(c1ccccc1)S(=O)(=O)c1cccc(NC(=O)Cc2ccc(Cl)cc2)c1 | 11.1% (inactive)
Cc1c(CCOC(=O)CC23CC4CC(CC(C)(C4)C2)C3)sc[n+]1Cc1ccc([N+](=O)[O-])cc1 | -12.4% (inactive) and -2.7% (inactive)
COc1ccc2oc(N)nc2c1 | 1.17% (inactive)
COC(C(=O)Nc1ccc(S(=O)(=O)Nc2ccc(C)c(C)c2)cc1)c1ccccc1 (stereo not given) | -0.7% (inactive)
CCCCN(C(=O)CSCc1ccc(C)cc1)c1c(N)n(Cc2ccccc2)c(=O)[nH]c1=O | -2.92% (inactive)
CCC(NC(=O)c1cc(COc2ccc(F)c(F)c2)on1)c1ccncc1 (stereo not given) | -0.88% (inactive)

SMILES | inhibition
Cc1ccc(-n2c(=O)c(C#N)cc3c(=O)n4ccccc4nc32)cc1C | -2.12% (inactive)
O=C(COC(=O)c1ccccc1SCC(=O)NC1CCCCC1)NC1CCCCC1 | 1.46% (inactive)
CCCCn1c(N)c(N(CC(C)C)C(=O)c2cccc(S(=O)(=O)N3CC(C)OC(C)C3)c2)c(=O)[nH]c1=O (stereo not given) | -3.78% (inactive)
Cc1ccccc1N(C(=O)Cc1cccs1)C(C(=O)NC1CCCCC1)c1cn(C)nc1C (stereo not given) | -6.48% (inactive)
O=C(O)c1ccccc1N=N/C(=N/Nc1cc(S(=O)(=O)O)ccc1O)c1ccccc1 | 5.68% (inactive)
COc1ccc(CNC(=O)CN2C(=O)c3ccccc3S2(=O)=O)cc1 | -0.78% (inactive)
COc1ccc(CSc2nnnn2-c2ccc(O)cc2)cc1F | -11.7% (inactive)
CCN(CC)C(=O)[C@H]1CC(CC(=O)NCc2ccco2)C(=O)N2CCc3c([nH]c4ccccc34)[C@]12C (stereo not given in full) | -0.12% (inactive)
Cc1ccc(C(=O)NCCc2nnc(SCC(=O)Nc3cccc(C(=O)O)c3)n2C)cc1 | -8.53% (inactive)
COc1ccccc1CCC(=O)NNC(=O)c1ccncc1 | -23.1% (inactive)
Cc1ccc(CN2CCNC(=O)C2CC(=O)NCc2csc(C(C)C)n2)cc1 (stereo not given) | -0.36% (inactive)
Cc1ccc(OC(=O)CCC(=O)Nc2ccc(Br)cc2)cc1 | -3.9% (inactive)
CCCCC(NC(=O)c1cccc(Br)c1)C(=O)O (stereo not given) | -10.9% (inactive)
C=CCC1(C(=O)N(C)Cc2ccccc2)CCN(C(=O)OC(C)(C)C)CC1 | -8.43% (inactive)
NC(=O)C1(Nc2ccc([N+](=O)[O-])cc2)CCCC1 | 1.13% (inactive)
O=C(O[C@@H]1[C@H](Cc2ccccc2)NS(=O)(=O)[C@H]2C[C@@H]3C=C[C@]12O3)c1ccccc1Br | -4.49% (inactive)
Cc1cc(CNC(=O)C2CCC(=O)N(CCc3ccc(Cl)cc3)C2)no1 (stereo not given) | 1.17% (inactive)
COc1cc(OC)cc(-c2c(-c3ccc(F)cc3)c3cc(-c4ccc5cc[nH]c5c4)ccc3n2C)c1 | 0.02% (inactive)
O=C(Nc1ccc(Br)cc1F)C1CC(=O)N(C2CCCCC2)C1 (stereo not given) | -4.05% (inactive)
Cc1ccc(C(=O)OCC(=O)NCc2cc(C)c(O)c(C)c2)cc1S(=O)(=O)N1CCCCC1 | 0.34% (inactive)
COc1ccccc1S(=O)(=O)NCc1ccc(C(=O)N(C)Cc2ccc(F)cc2)cc1 | 4.86% (inactive)
NC1=NC(c2ccc([N+](=O)[O-])cc2)N(c2ccc(F)cc2)C(N)=N1 (stereo not given) | 4.59% (inactive)
CC(C)(CNC(=O)c1ccc(Cl)c(S(=O)(=O)N2CCc3ccccc3C2)c1)N1CCOCC1 | -11.2% (inactive)

SMILES | inhibition
CC(=O)c1nn(-c2cccc(C(F)(F)F)c2)c(=O)[nH]c1=O | -1.11% (inactive)
O=C(NCCC1CCCCN1S(=O)(=O)c1ccc(Cl)cc1)C(=O)NCc1ccco1 (stereo not given) | -6.03% (inactive)
Cc1ccc2c(c1)C1C[N+](C)(CC(=O)c3ccccc3)CCC1N2C(=O)c1ccccc1Cl (stereo not given) | -13.7% (inactive)
Cc1ccc(CNC(=O)Cc2cn(C)c3ccccc23)cc1 | -0.42% (inactive)
Cc1nc2ccc(NC(=O)c3cccc(S(=O)(=O)N4CCOCC4)c3)cc2s1 | 7.38% (inactive)
CCCC/S(C)=N/S(=O)(=O)c1ccc(C)cc1 (stereo not given) | -2.27% (inactive)
Cc1ccc2c(c1)N(CC(=O)N1CCCC(C)C1)C(=O)CO2 (stereo not given) | -10.6% (inactive)
O=C1COc2ccc(C(=O)COC(=O)C3CC(O)CN3S(=O)(=O)c3ccc(Cl)cc3)cc2N1 (stereo not given) | -1.25% (inactive)
Cc1cc(C)nc(Nc2n[nH]c(-c3ccccc3N)n2)n1 | 2.72% (inactive)
O=C1Nc2c(Br)cc(Br)cc2C1(O)N1CCOCC1 (stereo not given) | -1.44% (inactive)
CCN(CC)S(=O)(=O)c1ccc(N2CCOCC2)c(NC(=O)C2CSC3(C)CCC(=O)N23)c1 (stereo not given) | -5.18% (inactive)
CCn1c(O)c(N=NC2=NC(=O)CS2)c2cc(C)ccc21 | 3.93% (inactive)
O=C(Nc1ccccc1)c1nnsc1S(=O)(=O)c1ccc(Cl)cc1 | -4.97% (inactive)
COC(=O)C1=NN(c2ccccc2)C2C(=O)N(c3ccccc3OC)C(=O)C12 (stereo not given) | -2.73% (inactive)
C/C(=N\NC(=O)COc1ccc(C)cc1[N+](=O)[O-])c1ccc2c(c1)OCCO2 | -7.39% (inactive)
COc1cccc(CNC(=O)C(=O)NCCC2CCCCN2S(=O)(=O)c2ccc(C)cc2)c1 (stereo not given) | 18.4% (active)
O=c1oc2ccc(C#CC3(O)CCCCC3)cc2cc1-n1cc(-c2ccsc2)nn1 | 3.02% (inactive)
C[C@]12c3[nH]c4ccc(Cl)cc4c3CCN1C(=O)[C@@H](CC(=O)NCCCn1ccnc1)C[C@@H]2C(=O)N1CCOCC1 | -5.19% (inactive)
CCOC(=O)c1nnn2c1nc(N1CCN(c3ccccc3)CC1)c1ccccc12 | -5.69% (inactive)
COc1ccc(Cl)cc1NC(=O)[C@@H]1CCCN1C(=O)c1cccs1 | 5.41% (inactive)
COc1ccc(NC(=O)NCc2ccc3c(c2)OCO3)c(OC)c1 | -6.62% (inactive)
Cc1csc(/N=C/N(C)C)c1C#N | 5.98% (inactive)
O=C(NCc1ccccc1Cl)C1CCC(CNc2c(N3CCCCC3)c(=O)c2=O)CC1 (stereo not given) | -11.6% (inactive)

SMILES | inhibition
Cc1cc(C)c2nc(SCC(=O)N(C)C3CCS(=O)(=O)C3)cc(C)c2c1 (stereo not given) | -11.7% (inactive)
Cn1c2c(c(=O)n(C)c1=O)C(c1ccc(O)cc1)Nc1ccccc1O2 (stereo not given) | 3.38% (inactive)
NS(=O)(=O)c1cccc(NC(=O)CC23CC4CC(CC(Br)(C4)C2)C3)c1 | -5.43% (inactive)
CCCOc1ccc(N2C(=O)CC(N(CCc3ccc(S(N)(=O)=O)cc3)C(C)=O)C2=O)cc1 (stereo not given) | 11.4% (inactive)
CN(CCCC(=O)Nc1nccs1)S(=O)(=O)c1ccc(Cl)cc1 | -8.75% (inactive)
CC(C)(C)c1ccc(C(=O)NCc2nnc(SCC(=O)N3CCCc4ccccc43)n2-c2ccccc2)cc1 | -6.84% (inactive)
Cc1ccc(S(=O)(=O)Cn2nnnc2CN2CCN(Cc3ccc4c(c3)OCO4)CC2)cc1 | -16.1% (inactive)
Cc1nc(-c2ccccc2)sc1-c1nnc(C2CC2)o1 | -8.96% (inactive)
Cc1cc(NC(=O)CCC(=O)N(CC(=O)NC2CCCC2)c2ccc(F)cc2)no1 | -0.21% (inactive)
Cc1ccc(NC(=O)NC2CCCCC2)cc1S(=O)(=O)N1CCOCC1 | 21.9% (active)
COc1ccccc1-c1n[nH]c2c1[C@H](C)CC[C@H]2C(C)C | -2.28% (inactive)
Cc1ccc(CN2CC(C(=O)NNC(=O)Cn3ccc(C(F)(F)F)n3)CC2=O)cc1 (stereo not given) | -7.66% (inactive)
COc1ccc(NC(=O)C2COc3ccccc3O2)cc1 (stereo not given) | 1.47% (inactive)
CCOC(=O)c1sc(N(Cc2ccccc2)C(=O)CN2C(=O)CN(C)C2=O)nc1C | -19.2% (inactive)
Cc1nc2cc(S(=O)(=O)C(F)(F)F)ccc2s1 | 0.85% (inactive)
N=c1n(Cc2ccc(Cl)cc2)c2ccccc2n1CC(O)c1ccco1 (stereo not given) | -16.9% (inactive)
Cc1cc(S(=O)(=O)NC2CCCC2)ccc1-n1cnnn1 | -17.6% (inactive)
COc1cccc(-n2c(=S)sc3c(=O)n(-c4ccccc4OC)c(SCC4OCCO4)nc32)c1 | -13.4% (inactive)
Cc1cc2oc(=O)cc(-c3ccccc3)c2c(C)c1-c1ccc(OC(F)(F)F)cc1 | -2.33% (inactive)
CSCC[C@H](NC(=O)N1CCn2c1nc1ccccc12)C(=O)NC1CCCCC1 | -6.71% (inactive)
Cc1cccc(N(C(=O)Cc2cccs2)C(C(=O)NC2CCCC2)c2ccsc2)c1 (stereo not given) | 18.7% (active)
